Bioassay records deposited in PubChem BioAssay by National Center for Advancing Translational Sciences (NCATS).
HEK293 tox: cytotoxic compounds in HEK 293 cells; AID 1345083; Potency, µM (highest dose often 115 µM), for the others: top-dose activity change, negative = cytotoxicity, usual class: inhibitors; HEK 293 viability, ATP luminescence (CellTiter-Glo), 48-72 h; hit rate 6.6% among 94,000; also: % is scaled to controls: 0 for no effect and ±100 for the full control effect; nearly all actives have a fitted effect of over 60% in size
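ATP-coupled CellTiter-Glo luminescence served as viability read-out, recorded 10 min after reagent addition at room temperature. HEK 293 cells, 250 cells/well, had been incubated with pintool-transferred compound for 48 or 72 hr at 37 degree Celsius.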
FLuc inh-1: blocks purified firefly luciferase enzyme activity | purified P. pyralis luciferase, luminescence, biochemical | hit rate 2.5% among 76,000 | Potency, µM (series often up to 115 µM), most hits filed as inhibitors | P08659; also: % is scaled to controls: 0 for no effect and ±100 for the full control effect; nearly all actives have a fitted effect of over 65% in size
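Purified P. pyralis luciferase (10nM final) in 50mM Tris acetate pH 7.5, 10mM Mg acetate, 0.01% Tween-20, 0.05% BSA with 10uM D-luciferin and 10uM ATP. Compounds titrated qHTS. Luminescence imaged on CCD.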
SNCA viab count: reduces viability of HEK-293 SNCA reporter cells. AID 1671193. hit rate 0.12% among 150,000. Potency, µM (doses to about 57.1 µM), without a hit: at the top dose activity change, negative = cytotoxicity, most hits filed as cytotoxic. HEK-293-SNCA-luc viability, GF-AFC fluorescence, 24 h;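 also: 0% = DMSO-treated cells and -100% = medium-only wells without cells; nearly all actives have a fitted effect of over 30% in size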
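Cytotoxicity counterscreen: after 24 h compound treatment of genome-edited SNCA-luciferase HEK-293 cells, live-cell protease substrate GF-AFC read by fluorescence after 30 min; activity scaled between DMSO (0%) and medium-only (-100%), curves Hill-fitted.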
SNCA expr inh: SNCA gene expression inhibition; HEK-293 SNCA-luciferase knock-in, luminescence, 24 h; hit rate 0.17% among 140,000; Potency, µM (highest dose often 57.2 µM), without a hit: top-dose activity change, negative = inhibition, usual class: inhibitors;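 also: plate controls were DMSO cells for no effect and cell-free wells for full effect; nearly all actives have a fitted effect of over 45% in size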
NIH3T3 tox: kills NIH 3T3 cells | hit rate 4.3% among 94,000 | AID 1345082 | Potency, µM (top dose mostly 96.7 µM), for inactives: at the top dose activity change, negative = cytotoxicity, usual class: inhibitors | NIH 3T3 viability, CellTiter-Glo ATP luminescence, 48-72 h; also: % is scaled to controls: 0 for no effect and ±100 for the full control effect; nearly all actives have a fitted effect of over 55% in size
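Cells were seeded at 400 per well, treated with pin-transferred compound, and kept 48 or 72 hr at 37 °C before CellTiter-Glo addition and luminescence imaging of cellular ATP.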
hNpr1 antagonist: blocks ANP-stimulated signaling of human Npr1 receptor. P16066. HEK293 hNpr1 GloSensor cGMP, ANP-stimulated luminescence. AID 1347048. Potency, µM (highest dose often 46.3 µM), inactives show top-dose activity change, negative = inhibition, hits mostly inhibitors. hit rate 1.6% among 76,000; calls by dose curve; also: % is scaled to controls: 0 for no effect and ±100 for the full control effect; nearly all actives have a fitted effect of over 60% in size
Target sequence (P16066 whole entry, looked up): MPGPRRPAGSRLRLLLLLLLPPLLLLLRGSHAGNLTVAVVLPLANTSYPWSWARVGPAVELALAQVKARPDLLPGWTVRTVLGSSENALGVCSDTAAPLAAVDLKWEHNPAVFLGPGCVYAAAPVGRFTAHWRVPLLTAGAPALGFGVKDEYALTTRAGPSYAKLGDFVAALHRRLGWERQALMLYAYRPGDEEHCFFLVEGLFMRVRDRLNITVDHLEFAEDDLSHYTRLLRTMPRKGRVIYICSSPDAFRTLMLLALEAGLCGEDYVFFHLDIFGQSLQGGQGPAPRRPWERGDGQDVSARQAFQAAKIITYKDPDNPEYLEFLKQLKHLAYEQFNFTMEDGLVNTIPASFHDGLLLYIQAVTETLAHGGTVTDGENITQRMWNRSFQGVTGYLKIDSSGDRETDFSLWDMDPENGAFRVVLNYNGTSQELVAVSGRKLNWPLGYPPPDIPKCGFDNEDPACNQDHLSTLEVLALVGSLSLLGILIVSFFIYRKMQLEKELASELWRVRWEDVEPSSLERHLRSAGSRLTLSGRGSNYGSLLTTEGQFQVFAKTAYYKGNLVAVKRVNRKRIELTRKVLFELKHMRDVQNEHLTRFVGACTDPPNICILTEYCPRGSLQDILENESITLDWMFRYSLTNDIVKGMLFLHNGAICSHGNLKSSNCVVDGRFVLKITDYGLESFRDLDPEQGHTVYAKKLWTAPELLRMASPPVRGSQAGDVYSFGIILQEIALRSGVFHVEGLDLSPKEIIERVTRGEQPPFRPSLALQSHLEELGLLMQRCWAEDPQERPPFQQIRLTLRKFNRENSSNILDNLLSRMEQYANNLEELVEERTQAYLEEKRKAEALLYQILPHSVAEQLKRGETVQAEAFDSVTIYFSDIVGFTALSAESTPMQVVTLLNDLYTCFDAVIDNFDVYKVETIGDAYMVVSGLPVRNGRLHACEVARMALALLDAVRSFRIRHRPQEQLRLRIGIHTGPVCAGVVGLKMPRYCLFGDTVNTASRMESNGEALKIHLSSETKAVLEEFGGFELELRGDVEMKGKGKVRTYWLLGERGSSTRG
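Compound pre-incubated 30 min at room temperature on GloSensor-loaded HEK293 cells stably carrying hNpr1 and the pGS-40F cGMP biosensor. Stimulation uses hNppA at 0.1 nM final; luminescence is taken at baseline and 20 min post-agonist.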
FLuc SDR no ATP: binders stabilizing firefly luciferase, without ATP. shares compounds with FLuc inh-1. Purified FLuc-C-HiBiT, Nano-Glo HiBiT luminescence, no ATP. Potency, µM (highest dose often 32.7 µM), for inactives: at the highest dose activation (signal gain), actives largely listed as activators. hit rate 7.8% among 1,300. AID 1963318; also: nearly all actives have a fitted effect of over 55% in size
FLuc SDR ATP: binders stabilizing firefly luciferase, plus ATP; purified FLuc-C-HiBiT + ATP, HiBiT complementation luminescence; hit rate 8.7% among 1,300; shares compounds with FLuc inh-1; Potency, µM (top dose mostly 32.7 µM), inactives show top-dose activation (gain of signal), usual class: activators;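 also: signal reports ligand binding via conformational change of the enzyme rather than luciferase catalysis; % of control where 0% means no effect; nearly all actives have a fitted effect of over 55% in size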
FLuc inh-2: firefly luciferase enzyme inhibition | shares compounds with FLuc inh-1 | purified FLuc-C-HiBiT enzyme, luciferin luminescence | Potency, µM (doses to about 32.7 µM), without a hit: top-dose activity change, negative = inhibition, usual class: inhibitors | hit rate 42% among 1,300 | AID 1963320; also: % is scaled to controls: 0 for no effect and ±100 for the full control effect; nearly all actives have a fitted effect of over 70% in size
Starred values were filed as active, the others as inactive; i = inactive; ? = inconclusive; / = no result given; [ ] = remark or other dose. In the library only some 7.4% were active in any assay of this set; here they are far more common. Unless noted, calls follow the shape of the dose curve; as a rule, active = well fitted curve in the direction sought with a large enough effect; inconclusive = small, poorly fitted or top-dose-only effect, or another doubt; inactive = no such curve, though single readings can be large; an effect the other way counts as inactive or inconclusive. Potency is read from the fitted curve at half-maximal effect.

SMILES	HEK293 tox	FLuc inh-1	SNCA viab count	SNCA expr inh	NIH3T3 tox	hNpr1 antagonist	FLuc SDR no ATP	FLuc SDR ATP	FLuc inh-2
Cc1cccc(NC(=O)Nc2ccc(F)cc2)n1	/	/	-5%	69%	/	/	18%	13%	?
Cc1cccc(NC(=O)c2c(NC(=O)c3cccs3)sc3c2CCC(C)C3)c1 (stereo not given)	/	/	-2%	5%	/	/	/	/	/
O=C1c2cnc(-c3ccc(F)cc3F)nc2OCCN1CC1CC1	/	/	/	/	/	/	30%[49.3 µM]	?	?
COc1cccc(-c2noc(COc3ccccc3Cl)n2)c1	/	/	1%	72%	/	/	14%	13%	?
O=C(NCc1ccncc1)C1CCN(C(=O)c2ncn3c2COC(c2ccc(F)cc2)C3)CC1 (stereo not given)	7%	7.9µM*	-3%	-12%	i	1%	13%	?	?
Cc1ccc(-c2cccc(COc3cnc4c(ccn4CC(=O)O)c3)c2)cc1	?	7.9µM*	2%[87.6 µM]	-1%[87.6 µM]	-22%[138 µM]	3%[70.6 µM]	13%[49.3 µM]	12%[49.3 µM]	?
CC(C)CC(=O)OC[C@@]1(O)C[C@@]23CC[C@H]4[C@@](C)(CCC[C@@]4(C)C(=O)O)[C@@H]2CC[C@@H]1C3	/	/	-1%[23.9 µM]	/	/	/	/	/	/
O=C(CC1COCCN1)NCc1ccc(N2CCCC2=O)cc1 (stereo not given)	-18%	i	1%	1%	5%	2%	/	/	/
Fc1ccc(-n2ncc3c(N4CCCCC4)nc(NN4CCOCC4)nc32)cc1	/	/	/	/	/	/	11%	8%	3%
CNC(=O)c1cc(C)nc2onc(C3CCN(C(=O)C4CC4)CC3)c12	-11%	/	/	/	-19%	/	/	/	/
O=C(NCCc1cccnc1)c1cccc2c1CCN2C(=O)Nc1ccc(F)cc1	45µM*	0.4µM*	-8%	?	-28%	11µM*	23%	0.35µM*	0.22µM*
Cc1cccc(-c2cccc(CN3CCC(NC(=O)c4ccc(C(F)(F)F)cc4)CC3)c2)c1	-23%	/	4%	-2%	-11%	/	/	/	/
COc1cccc(-c2ccccc2NC(=O)C2CCN(CC(=O)O)CC2)c1	i	i	-21%	29%	3%	-2%	/	/	/
COc1ccc(CCNc2nc3ccccc3c3nc(-c4cccc(C)c4)nn23)cc1OC	/	/	2%	66%	/	/	15%	12%	?
CCOC(=O)CCCOc1cccn2c(=O)c(-c3cc(C)n(-c4ccccc4)n3)c(C)nc12	i	i	10%	-8%	2%	2%	/	/	/
CCc1cccc(C)c1NC(=O)CN1C(=O)NC(c2ccc(Cl)cc2)C2=C1COC2=O (stereo not given)	?	i	9%	-12%	?	-9%	/	/	/
O=S(=O)(Cc1ccccc1)N1CCC(c2nc(CCOc3ccc(F)cc3)no2)C1 (stereo not given)	?	i	-5%[12.5 µM]	?	?	?	/	/	/
O=C(NCc1cccs1)C1CCN(c2ccnc3ccnn23)CC1	?	/	-8%[87.6 µM]	-26%[87.6 µM]	?	/	/	/	/
CC(=O)Nc1cccc(C(=O)NCCn2ccn3nc(-c4ccc(C)cc4C)cc3c2=O)c1	40µM*	5µM*	-15%	49%	?	-19%	31%	?	9.9µM*
